Experimental data: PubChem BioAssay (NCI)
The panel holds about 83,000 compounds, 20% with a hit somewhere; the sample as a whole holds those more often.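 Method: cells in 96-well plates; compound added at one concentration; 48 h incubation; percent growth measured; values under 10 scored active.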 Calls of active or inactive are those of the source.

These compounds were tested on MDA-MB-231 breast (assay: NCI-60 one-dose screen, 48 h (100 = growth as untreated, 0 = no growth, -100 = all killed)). Details: 10 µM unless noted.

**Q.** Which growth does the source give for CCC(CC)N1C(=O)/C(=c2\sc3n(c2=O)NC2C(N=3)N(CC)C(=O)N2CC)c2ccccc21 (stereo not given) here?
**A.** 53.2% (inactive)

**Q.** Which growth does the source give for CN1CCN(c2ccc(/C=N/Nc3nc4ccccc4c(=O)n3-c3ccccc3)cc2)CC1 here?
**A.** 105% (inactive)

**Q.** For CC1=NC2=NC(=O)/C(=C3/N=C(C)C=C(c4ccccc4)N3N)NN2C(c2ccccc2)=C1, which growth is on record?
**A.** 72.2% (inactive)

**Q.** For Nc1ncc(-c2ccc3ncnc(N4CCc5cc(F)c(F)cc54)c3c2)cn1, which growth is on record?
**A.** 26.9% (inactive)

**Q.** How did the growth turn out when COc1ccc(Oc2ccc(/C=N/NC(=O)CSc3nc4ccccc4c(=O)n3-c3ccc(Cl)cc3)cc2)cc1 was run?
**A.** 46.7% (inactive)

**Q.** With COc1ccc2c(c1)Oc1nc(N)c(C#N)c(N)c1C2Sc1ccc(C)cc1 (stereo not given) as the compound, how does the growth read?
**A.** -77.1% (active)

**Q.** How did the growth turn out when CC(=O)C1=C(C)NC(NN)=NC1c1cccc(Cl)c1 (stereo not given) was run?
**A.** 96.6% (inactive)

**Q.** With O=C(NNc1nc2cc(F)ccc2n2c(CO)ccc12)c1cnccn1 as the compound, how does the growth read?
**A.** 35.9% (inactive)

**Q.** With NC(N)=Nc1ccc(Oc2cccc(NC(N)=Nc3ccc(Br)cc3)c2)cn1 as the compound, how does the growth read?
**A.** 76.8% (inactive)

**Q.** How did the growth turn out when CCOC(=O)C1=NNC(c2ccc(Cl)cc2)C1C(=O)N1C(=S)NC(=O)C1CC(C)C (stereo not given) was run?
**A.** 86.2% (inactive)

**Q.** Which growth does the source give for CC/C(=C/c1c(O)cccc1OC)c1ccc2c(OC)cccc2[o+]1 here?
**A.** 102% (inactive)

**Q.** Cn1ccnc1C(=O)/C=C/c1ccc(CNC(=O)c2ccc(Cl)cc2)cc1 was tested. Which growth did it give?
**A.** 13.3% (inactive)

**Q.** How did the growth turn out when COc1c(N2CC3CCCNC3C2)c(F)cc2c(=O)c(C(=O)N/N=C/c3ccc(F)cc3)cn(C3CC3)c12 (stereo not given) was run?
**A.** 82.3% (inactive)

**Q.** Which growth does the source give for CN(C)CCNC(=O)c1ccc(-c2nc3ccc4[nH]ncc4c3c3c2CCC3)cc1 here?
**A.** -2.41% (active)

**Q.** For C=C(C=O)[C@@H]1CC[C@]2(COC(C)=O)CC[C@]3(C)C(CC[C@@H]4[C@@]5(C)CC[C@H](OC(C)=O)C(C)(C)[C@@H]5CC[C@]43C)[C@@H]12 (stereo not given in full), which growth is on record?
**A.** -32.2% (active)

**Q.** For COc1c(N2CC3CCCNC3C2)c(F)cc2c(=O)c(C(=O)N/N=C/c3c[nH]c4ccccc34)cn(C3CC3)c12 (stereo not given), which growth is on record?
**A.** 95.3% (inactive)

**Q.** COc1cc(C2N=C(NNc3ccccc3)NC(C)=C2C(C)=O)ccc1O (stereo not given) was tested. Which growth did it give?
**A.** 76.8% (inactive)

**Q.** Which growth does the source give for CCCCCc1ccc(S(=O)(=O)Nc2cccc(-c3csc(NC(=O)CNCCN(C)C)n3)c2)cc1 here?
**A.** 93.5% (inactive)

**Q.** How did the growth turn out when CCCCCc1ccc(S(=O)(=O)Nc2cccc(-c3csc(NC(=O)CCCCCN4CCN(CCO)CC4)n3)c2)cc1 was run?
**A.** 75.7% (inactive)

**Q.** Which growth does the source give for CS(=O)(=O)Nc1cc(-c2ccc3ncc(C#N)c(NCc4ccccc4O)c3c2)cnc1Cl here?
**A.** 6.73% (active)

**Q.** With CC(=O)N1C(=S)NC(=O)C1CC(C)C (stereo not given) as the compound, how does the growth read?
**A.** 103% (inactive)

**Q.** For COc1cc(/C=C2\C(=O)Nc3ccccc32)ccc1OCc1ccc(Cl)cc1, which growth is on record?
**A.** 99% (inactive)

**Q.** For COc1cc2oc(-c3cccc(NC(=O)c4cc(N)ccc4Cl)c3)cc(=O)c2c(OC)c1OC, which growth is on record?
**A.** 87.8% (inactive)

**Q.** How did the growth turn out when COc1ccc(Cn2cc3c(c2-c2cc(OC)c(OC)c(OC)c2)CCc2c(CN4CCCC4)noc2-3)cc1 was run?
**A.** 36.7% (inactive)

**Q.** How did the growth turn out when CCCCCc1ccc(S(=O)(=O)Nc2cccc(-c3csc(NCCN4CCN(C)CC4)n3)c2)cc1 was run?
**A.** 64.3% (inactive)

**Q.** Which growth does the source give for CCC1=Cc2cc(OC)ccc2OC12C=Cc1cc(OC)ccc1O2 (stereo not given) here?
**A.** 34.9% (inactive)

**Q.** For CCCCCc1ccc(S(=O)(=O)Nc2cccc(-c3csc(NC(=O)CCCCCN4CCN(C)CC4)n3)c2)cc1, which growth is on record?
**A.** 42.9% (inactive)

**Q.** For N#Cc1cnc2ccc(-c3cnc4[nH]ncc4c3)cc2c1N1CCc2cc(F)c(Cl)cc21, which growth is on record?
**A.** 10.9% (inactive)

**Q.** Which growth does the source give for CC(C)C[C@@H]1N[C@@]2(C(=O)Nc3ccccc32)[C@@H](c2ccc(F)cc2)[C@@H]1C(=O)c1ccc(O)cc1 here?
**A.** 82.4% (inactive)

**Q.** How did the growth turn out when O=C(NNc1nc2cc(F)cc(F)c2n2cccc12)c1cnccn1 was run?
**A.** 33.4% (inactive)

**Q.** With O=C(NNc1nc2cc(F)c(F)cc2n2cccc12)c1cnccn1 as the compound, how does the growth read?
**A.** 44% (inactive)

**Q.** For O=C(CNc1nc(-c2cccc([N+](=O)[O-])c2)cs1)Nc1cccc([N+](=O)[O-])c1, which growth is on record?
**A.** -28.8% (active)

**Q.** For CC(Nc1c(C#N)cnc2ccc(-c3cnc(N)nc3)cc12)c1ccccc1 (stereo not given), which growth is on record?
**A.** 19.1% (inactive)

**Q.** Which growth does the source give for C=CCn1c(SCC(=O)Nc2ccc(C(=O)/C=C/c3ccc(Cl)cc3)cc2)nnc1-c1c[nH]c2ccccc12 here?
**A.** 81.5% (inactive)

**Q.** Which growth does the source give for CCCCCc1ccc(S(=O)(=O)Nc2cccc(-c3csc(NC(=O)CN4CCN(C)CC4)n3)c2)cc1 here?
**A.** 74.2% (inactive)
